Assay outcomes deposited in PubChem by several laboratories.
This is a sample that favours compounds with a hit; in the whole collection about 3% have one here.
Peg3 prom inh: reduces Peg3 promoter-driven luciferase expression in HeLa; HeLa PEG-Prom luciferase reporter, luminescence, overnight; inhibition, % at 20 µM; 360,000 compounds, 1.7% hits; AID 588405;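 active = inhibition of at least 50% at 20 µM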
ABHD5-PLIN5 inh: inhibitors of human ABHD5-perilipin-5 interaction; Q00G26+Q8WTS1; 360,000 compounds, 0.78% hits; Split G. princeps luciferase complementation, luminescence, 4 h; inhibition, % at 4 µM;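 active = inhibition above the mean inhibition across every tested compound plus 3 SD, cut at about 22% in these data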
Target sequence (Q00G26 whole entry, looked up): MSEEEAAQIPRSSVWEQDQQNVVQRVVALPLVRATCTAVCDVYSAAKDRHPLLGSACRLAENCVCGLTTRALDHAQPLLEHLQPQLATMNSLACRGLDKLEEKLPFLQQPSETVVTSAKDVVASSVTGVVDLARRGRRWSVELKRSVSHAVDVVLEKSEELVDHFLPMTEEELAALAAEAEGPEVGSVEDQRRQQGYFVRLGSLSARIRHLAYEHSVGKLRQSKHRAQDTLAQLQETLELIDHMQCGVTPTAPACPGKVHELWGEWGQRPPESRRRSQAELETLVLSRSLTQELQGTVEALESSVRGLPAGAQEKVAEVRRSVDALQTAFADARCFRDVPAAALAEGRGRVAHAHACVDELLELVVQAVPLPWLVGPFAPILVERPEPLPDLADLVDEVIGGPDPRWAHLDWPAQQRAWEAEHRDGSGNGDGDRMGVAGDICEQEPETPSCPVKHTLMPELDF
Target sequence (Q8WTS1 whole entry, looked up): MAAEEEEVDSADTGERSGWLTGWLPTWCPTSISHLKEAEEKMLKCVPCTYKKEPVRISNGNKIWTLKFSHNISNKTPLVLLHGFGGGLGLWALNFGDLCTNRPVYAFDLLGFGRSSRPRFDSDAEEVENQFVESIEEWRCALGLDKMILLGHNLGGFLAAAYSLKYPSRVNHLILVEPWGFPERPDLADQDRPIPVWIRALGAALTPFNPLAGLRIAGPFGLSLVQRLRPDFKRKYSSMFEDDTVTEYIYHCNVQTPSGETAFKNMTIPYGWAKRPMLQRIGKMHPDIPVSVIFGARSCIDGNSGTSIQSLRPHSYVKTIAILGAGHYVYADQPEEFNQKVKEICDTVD
MITF TRPM1 inh: MITF TRPM1 promoter inhibition in SK-MEL-5 cells | inhibition, % at 12.5 µM | 330,000 compounds, 0.83% hits | AID 488899 | SK-MEL-5 TRPM1 promoter luciferase, 24 h;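 active = mean inhibition across replicates of 60% or more, whatever share of single replicates reaches that level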
PAX8 inh HTS: lowers PAX8-driven luciferase in RMG-I cells | RMG-I TPO-luciferase reporter, SteadyGlo, 24 h | inhibition, % at 12.6 µM | 360,000 compounds, 1.2% hits;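 active = mean replicate inhibition at least 60% with every replicate also reaching 60%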;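 note: luciferase light reporting Pax8 driven TPO promoter activity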
Shn3 inh set2: Schnurri-3 reporter inhibition in Clone20 osteoblasts; 360,000 compounds, 0.52% hits; inhibition, % at 12.5 µM; Clone20 osteoblast Shn3 3'UTR firefly luciferase, 24 h;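 active = mean inhibition of at least 75% with every replicate also reaching 75%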
EWS-Fli block: inhibitors of EWS/Fli oncoprotein transcriptional activity. A673 NR0B1-luciferase reporter, viability-normalised. inhibition, % at 12.6 µM. 350,000 compounds, 0.67% hits. AID 651661;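 active = mean inhibition of at least 50% after viability correction, with every replicate also passing that limit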;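 note: firefly luciferase signal divided by Alamar Blue viability fluorescence both relative to DMSO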
Hits are given with their value.

What do the screens show for `CCOC(=O)c1sc(N(Cc2ccccc2)C(=O)CCl)nc1C`?
Peg3 prom inh: 63.2; ABHD5-PLIN5 inh: inactive; MITF TRPM1 inh: inactive; PAX8 inh HTS: inactive; Shn3 inh set2: inactive; EWS-Fli block: 56.9

Results for O=C(Cc1ccccn1)N[C@H]1CC[C@H](CCn2cc(-c3ccccc3)nn2)O[C@@H]1CO ?
PAX8 inh HTS: 79; EWS-Fli block: inactive

Results for COc1cc(C#Cc2c(-c3cncn3C)n(C)c3ccc(-c4cc(OC)c(OC)c(OC)c4)cc23)cc(OC)c1 ?
Peg3 prom inh: inactive; ABHD5-PLIN5 inh: inactive; MITF TRPM1 inh: inactive; PAX8 inh HTS: 73; Shn3 inh set2: inactive; EWS-Fli block: inactive

How did Cc1cc(NC(=O)CSc2nc(-c3cccs3)nc3ccccc23)no1 do in these assays?
Peg3 prom inh: inactive; ABHD5-PLIN5 inh: inactive; MITF TRPM1 inh: inactive; PAX8 inh HTS: inactive; Shn3 inh set2: inactive; EWS-Fli block: 58

What do the screens show for `O=C(C[C@@H]1C[C@H]2c3cc(NC(=O)Nc4ccc(C(F)(F)F)cc4)ccc3O[C@H]2[C@H](CO)O1)NCCc1ccccc1`?
PAX8 inh HTS: 100; EWS-Fli block: inactive

What do the screens show for `CC(C)OC(=O)c1ccc(NCc2cc(O)ccc2O)cc1`?
Peg3 prom inh: inactive; ABHD5-PLIN5 inh: inactive; MITF TRPM1 inh: inactive; PAX8 inh HTS: inactive; Shn3 inh set2: 95.2; EWS-Fli block: 69.3

What do the screens show for `COc1ccc(N2CCN(C(=O)c3[nH]c(C(F)(F)F)nc3-c3ccccc3)CC2)cc1`?
Peg3 prom inh: inactive; ABHD5-PLIN5 inh: inactive; PAX8 inh HTS: inactive; Shn3 inh set2: inactive; EWS-Fli block: inactive

How did C[C@@H]1CN([C@H](C)CO)C(=O)c2cc(NC(=O)Nc3ccc(C(F)(F)F)cc3)ccc2O[C@@H](C)CCCCO[C@H]1CN(C)C(=O)C1CCCCC1 do in these assays?
EWS-Fli block: inactive

How did COc1ccc(CNC(=O)C[C@@H]2C[C@@H]3c4cc(NC(=O)CC5CC5)ccc4O[C@@H]3[C@H](CO)O2)cc1 do in these assays?
PAX8 inh HTS: inactive; EWS-Fli block: inactive

How did O=C(C[C@H]1C[C@@H]2c3cc(NC(=O)NC4CCCCC4)ccc3O[C@@H]2[C@@H](CO)O1)NC1CCCC1 do in these assays?
PAX8 inh HTS: inactive; EWS-Fli block: inactive

Results for COc1ccccc1NC(=O)c1ccc2c(c1)C(=O)N(Cc1ccco1)C2=O ?
Peg3 prom inh: inactive; ABHD5-PLIN5 inh: inactive; MITF TRPM1 inh: inactive; Shn3 inh set2: inactive; EWS-Fli block: inactive

What do the screens show for `C[C@@H]1CN([C@H](C)CO)C(=O)c2cc(NC(=O)Nc3cccc4ccccc34)ccc2O[C@@H](C)CCCCO[C@H]1CN(C)Cc1ccc2c(c1)OCO2`?
PAX8 inh HTS: 69; EWS-Fli block: inconclusive

How did Cc1ccc(S(=O)(=O)Nc2ccc3c(c2)C(=O)N([C@@H](C)CO)C[C@@H](C)[C@@H](CN(C)S(=O)(=O)c2ccc(Cl)cc2)OCCCC[C@@H](C)O3)cc1 do in these assays?
PAX8 inh HTS: 83; EWS-Fli block: inactive

How did O=C(Nc1ccccc1N1CCCC1)c1ccc([N+](=O)[O-])o1 do in these assays?
Peg3 prom inh: inactive; ABHD5-PLIN5 inh: inactive; MITF TRPM1 inh: inactive; PAX8 inh HTS: 77; Shn3 inh set2: inactive; EWS-Fli block: inactive

Results for CCCNc1nc2c(c(=O)n(C)c(=O)n2C)n1Cc1cccc(C)c1 ?
Peg3 prom inh: inactive; ABHD5-PLIN5 inh: inactive; MITF TRPM1 inh: inactive; Shn3 inh set2: 96.1; EWS-Fli block: inactive

What do the screens show for `Cc1c(CCOC(=O)C23CC4(C)CC(C)(CC(C)(C4)C2)C3)sc[n+]1CC(=O)c1ccccc1`?
Peg3 prom inh: 113.5; ABHD5-PLIN5 inh: inactive; MITF TRPM1 inh: inconclusive; PAX8 inh HTS: inactive; Shn3 inh set2: 90.3; EWS-Fli block: inactive

What do the screens show for `CCCNC(=O)COC(=O)/C=C/c1ccco1`?
Peg3 prom inh: inactive; ABHD5-PLIN5 inh: inactive; MITF TRPM1 inh: inactive; PAX8 inh HTS: 88; Shn3 inh set2: inactive; EWS-Fli block: inactive

Results for CCCNC(=O)N1C[C@@H](C)[C@@H](OC)CN(C)C(=O)c2cc(NC(=O)C3CCC3)ccc2OC[C@H]1C ?
EWS-Fli block: inactive

What do the screens show for `O=C(Nc1ccc(N2CCOCC2)c(S(=O)(=O)Nc2ccccc2Cl)c1)c1ccccc1`?
Peg3 prom inh: inactive; ABHD5-PLIN5 inh: inactive; MITF TRPM1 inh: inactive; PAX8 inh HTS: inactive; Shn3 inh set2: inactive; EWS-Fli block: inactive

What do the screens show for `COc1ccc(NS(=O)(=O)c2cc(NC(=O)/C=C/c3cccs3)ccc2N2CCOCC2)cc1`?
Peg3 prom inh: 50; ABHD5-PLIN5 inh: inactive; MITF TRPM1 inh: inactive; PAX8 inh HTS: inactive; Shn3 inh set2: inactive; EWS-Fli block: inactive

Results for C[C@H](CO)N1C[C@H](C)[C@H](CN(C)Cc2ccncc2)OCCCC[C@H](C)Oc2ccc(NS(=O)(=O)c3cn(C)cn3)cc2C1=O ?
PAX8 inh HTS: inactive; EWS-Fli block: inactive

What do the screens show for `C[C@H]1CCCCO[C@H](CN(C)S(=O)(=O)c2ccccc2)[C@@H](C)CN([C@@H](C)CO)C(=O)c2cc(NS(=O)(=O)c3ccc(Cl)cc3)ccc2O1`?
PAX8 inh HTS: 100.2; EWS-Fli block: inactive

What do the screens show for `C(=N\Nc1nc(-c2ccccc2)cs1)/c1ccncc1`?
Peg3 prom inh: inactive; ABHD5-PLIN5 inh: inactive; MITF TRPM1 inh: inactive; PAX8 inh HTS: inactive; Shn3 inh set2: inactive; EWS-Fli block: inactive

How did COc1ccc(C(=O)/C=C/C(=O)N(CC(=O)NC2CCCCC2)Cc2cccs2)c(O)c1 do in these assays?
Peg3 prom inh: 105; ABHD5-PLIN5 inh: 70; MITF TRPM1 inh: 105; PAX8 inh HTS: inactive; Shn3 inh set2: 93; EWS-Fli block: 64

Results for CC(C)n1cc(CN2CCC(C(=O)Nc3cccc(-c4cscn4)c3)CC2)cn1 ?
Peg3 prom inh: inactive; ABHD5-PLIN5 inh: inactive; MITF TRPM1 inh: inactive; PAX8 inh HTS: inactive; Shn3 inh set2: inactive

How did Cc1ccccc1CN1CC2=C(CCN(Cc3ccccc3)C2=O)N2CCN=C12 do in these assays?
Peg3 prom inh: inactive; ABHD5-PLIN5 inh: inactive; PAX8 inh HTS: inactive; Shn3 inh set2: 81.1; EWS-Fli block: inactive

What do the screens show for `N#CCC(=O)N/N=C/c1cc([N+](=O)[O-])ccc1N1CCCC1`?
Peg3 prom inh: inactive; ABHD5-PLIN5 inh: inactive; MITF TRPM1 inh: inactive; PAX8 inh HTS: inactive; Shn3 inh set2: inactive; EWS-Fli block: inactive

Results for COc1ccc(NC(=O)C(=O)NCC2CCCN2S(=O)(=O)c2cc(C)ccc2C)cc1 (stereo not given) ?
Peg3 prom inh: inactive; ABHD5-PLIN5 inh: inactive; MITF TRPM1 inh: inactive; PAX8 inh HTS: inactive; Shn3 inh set2: inactive; EWS-Fli block: 57.5

How did CCCN(C)C[C@@H]1Oc2cc(-c3ccc(F)cc3)ccc2S(=O)(=O)N([C@H](C)CO)C[C@@H]1C do in these assays?
PAX8 inh HTS: inactive; EWS-Fli block: inactive

What do the screens show for `O=C(Nc1nc(-c2ccccc2)cs1)c1ccc(N2CCOCC2)c([N+](=O)[O-])c1`?
Peg3 prom inh: 67; ABHD5-PLIN5 inh: inactive; MITF TRPM1 inh: 80; Shn3 inh set2: inactive

Results for COc1cc2c(cc1N/C=C(\C#N)c1nc(-c3ccccc3)cs1)oc1ccccc12 ?
Peg3 prom inh: 61; ABHD5-PLIN5 inh: inactive; MITF TRPM1 inh: inactive; PAX8 inh HTS: inactive; Shn3 inh set2: inactive; EWS-Fli block: inactive
